For 24 molecules, Potency results are on record in PubChem BioAssay (Tox21).

Assay [1] in a line: qHTS assay to identify small molecule antagonists of the androgen receptor (AR) signaling pathway using the MDA cell line in the presence of 0.5 nM R1881 - cell viability counter screen (AID 1259242). Further: nearly all actives have a fitted effect of over 45% in size. Further: potency means the concentration at half of the fitted maximal effect. The gist of the method:
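qHTS format. MDA-kb2 (MMTV-luc, AR/GR responsive) + cpd + 0.5 nM R1881 final, 16 hr 37C/0% CO2 → CellTiter-Fluor 30 min → fluorescence intensity.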
A general note: Quantitative high-throughput screening tests each substance at several concentrations.

Assay [2] can be described thus: qHTS assay to identify small molecule HDAC inhibitors (AID 1259364).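 Further: wild-type HCT-116 cells with endogenous class I/II HDAC activity; top concentration of the series differs between compounds; on the % scale 0 is the no-effect control and ±100 the full control effect; nearly all actives have a fitted effect of over 45% in size.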 The gist of the method:
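Quantitative high-throughput format: overnight-seeded HCT-116 cells got compounds for 2 hr at 37C; HDAC-Glo I/II reagent added, 30 min RT, luminescence measured.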

Assay [3] in a line: qHTS assay to identify small molecule HDAC inhibitors - cell viability counter screen (AID 1259365). Further: nearly all actives have a fitted effect of over 50% in size. Further: potency means the concentration at half of the fitted maximal effect. The gist of the method:
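Wild-type HCT-116 cells, 1,500/well, cultured overnight, then compound-treated 2 h at 37 C. Viability measured as ATP luminescence with CellTiter-Glo after 30 min at room temperature.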

Assay [4] in a line: qHTS assay to identify small molecule agonists of the sonic hedgehog signaling (Shh) pathway - cell viability counter screen (AID 1259366). Further: nearly all actives have a fitted effect of over 50% in size. Further: potency means the concentration at half of the fitted maximal effect. The gist of the method: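 NIH/3T3-derived Gli1-Luc reporter cells, 2,000 per well, received compound after 4 h and were treated about 23 h at 37C. Viability measured in the same wells by CellTiter-Fluor fluorescence after 1 h.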
Assay [5] has as its target Estrogen receptor (Homo sapiens) (UniProt P03372). Briefly: qHTS assay to identify small molecule antagonists of the estrogen receptor alpha (ER-alpha) signaling pathway using the BG1 cell line in the presence of 0.1 nM 17-beta-estradiol (AID 1259244). Further: nearly all actives have a fitted effect of over 50% in size. Further: potency means the concentration at half of the fitted maximal effect. The gist of the method:
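Reporter is a stably transfected luciferase under four estrogen responsive elements in VM7Luc4E2 cells expressing native full-length ER-alpha; inhibition of 0.1 nM (final) 17beta-estradiol-driven signal over 22 h is read by luminescence.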

Assay [6] is described as follows: qHTS assay to identify small molecule antagonists of the sonic hedgehog signaling (Shh) pathway - cell viability counter screen (AID 1259367). Further: nearly all actives have a fitted effect of over 55% in size. Further: potency means the concentration at half of the fitted maximal effect. The gist of the method:
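Fluorescence read-out (CellTiter-Fluor, 1 hr at 37C) taken after 23 hr compound treatment of 3T3 Gli1-Luc cells stimulated with conditioned medium. Cells were seeded at 2,000 per well and pre-incubated 4 hr.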

The nature of assay [7]: qHTS assay to identify small molecule agonists of the sonic hedgehog signaling (Shh) pathway (AID 1259368; calls by dose curve;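 further: NIH/3T3-derived 3T3Gli1-Luc cells carrying a stable Gli1-driven firefly luciferase reporter; series mostly up to about 92 µM; on the % scale 0 is the no-effect control and ±100 the full control effect; nearly all actives have a fitted effect of over 15% in size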). The gist of the method: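 Quantitative high-throughput format using a Gli1-driven firefly luciferase reporter line derived from NIH/3T3 cells. After a 24 hr compound treatment at 37 C and 5% CO2, luminescence reported Gli1 response element activity.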
The nature of assay [8]: qHTS assay to identify small molecule phospholipidosis (PLD) inducers (AID 1259344; active means well fitted curve in the direction sought with a large enough effect; an effect the other way counts as inactive or inconclusive; further: on the % scale 0 is the no-effect control and ±100 the full control effect). The gist of the method: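 Read-out is LipidTOX Red fluorescence (ex 595/em 615) imaged in HepG2 cells after 24 h compound exposure at 37 C, with Hoechst nuclear counterstain (ex 352/em 461) allowing per-cell normalisation.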
Assay [9] concerns the target Androgen receptor (Homo sapiens) (UniProt P10275). Briefly: qHTS assay to identify small molecule antagonists of the androgen receptor (AR) signaling pathway using the MDA cell line in the presence of 0.5 nM R1881 (AID 1259243). Further: potency means the concentration at half of the fitted maximal effect; nearly all actives have a fitted effect of over 50% in size. The gist of the method:
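Antagonist mode quantitative HTS in MDA-kb2 MMTV-luciferase cells, agonist R1881 at 0.5 nM final, 16 hr exposure at 37C and 0% CO2, luminescent detection.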

Values joined by “and” are separate entries in the source; they are usually repeats but may differ in a detail not shown here. Equal values may be shown once. Results filed as inconclusive are left out. Active and inactive are the calls of the source. Unless noted, the call rests on the fitted dose curve; in most records, active means well fitted curve in the direction sought with a large enough effect in the repeat runs; inconclusive means weak or mixed curves; inactive means no such curve, though single readings can be large; an effect the other way counts as inactive or inconclusive.

Chain of Estrogen receptor (Homo sapiens) (P03372 whole entry, looked up): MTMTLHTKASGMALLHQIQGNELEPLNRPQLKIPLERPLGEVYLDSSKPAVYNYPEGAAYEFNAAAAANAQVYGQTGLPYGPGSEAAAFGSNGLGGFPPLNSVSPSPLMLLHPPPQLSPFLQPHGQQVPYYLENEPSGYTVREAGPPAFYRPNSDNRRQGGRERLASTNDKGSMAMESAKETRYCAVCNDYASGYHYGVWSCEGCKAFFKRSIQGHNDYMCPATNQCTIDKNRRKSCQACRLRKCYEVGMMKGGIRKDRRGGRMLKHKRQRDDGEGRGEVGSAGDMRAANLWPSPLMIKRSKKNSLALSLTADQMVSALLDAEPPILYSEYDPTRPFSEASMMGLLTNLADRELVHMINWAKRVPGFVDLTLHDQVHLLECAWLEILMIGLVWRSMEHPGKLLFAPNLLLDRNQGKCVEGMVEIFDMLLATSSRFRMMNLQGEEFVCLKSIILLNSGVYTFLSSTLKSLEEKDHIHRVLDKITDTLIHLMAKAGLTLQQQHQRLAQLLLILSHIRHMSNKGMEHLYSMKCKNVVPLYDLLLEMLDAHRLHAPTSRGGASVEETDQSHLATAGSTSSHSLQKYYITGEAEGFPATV
Chain of Androgen receptor (Homo sapiens) (P10275 whole entry, looked up): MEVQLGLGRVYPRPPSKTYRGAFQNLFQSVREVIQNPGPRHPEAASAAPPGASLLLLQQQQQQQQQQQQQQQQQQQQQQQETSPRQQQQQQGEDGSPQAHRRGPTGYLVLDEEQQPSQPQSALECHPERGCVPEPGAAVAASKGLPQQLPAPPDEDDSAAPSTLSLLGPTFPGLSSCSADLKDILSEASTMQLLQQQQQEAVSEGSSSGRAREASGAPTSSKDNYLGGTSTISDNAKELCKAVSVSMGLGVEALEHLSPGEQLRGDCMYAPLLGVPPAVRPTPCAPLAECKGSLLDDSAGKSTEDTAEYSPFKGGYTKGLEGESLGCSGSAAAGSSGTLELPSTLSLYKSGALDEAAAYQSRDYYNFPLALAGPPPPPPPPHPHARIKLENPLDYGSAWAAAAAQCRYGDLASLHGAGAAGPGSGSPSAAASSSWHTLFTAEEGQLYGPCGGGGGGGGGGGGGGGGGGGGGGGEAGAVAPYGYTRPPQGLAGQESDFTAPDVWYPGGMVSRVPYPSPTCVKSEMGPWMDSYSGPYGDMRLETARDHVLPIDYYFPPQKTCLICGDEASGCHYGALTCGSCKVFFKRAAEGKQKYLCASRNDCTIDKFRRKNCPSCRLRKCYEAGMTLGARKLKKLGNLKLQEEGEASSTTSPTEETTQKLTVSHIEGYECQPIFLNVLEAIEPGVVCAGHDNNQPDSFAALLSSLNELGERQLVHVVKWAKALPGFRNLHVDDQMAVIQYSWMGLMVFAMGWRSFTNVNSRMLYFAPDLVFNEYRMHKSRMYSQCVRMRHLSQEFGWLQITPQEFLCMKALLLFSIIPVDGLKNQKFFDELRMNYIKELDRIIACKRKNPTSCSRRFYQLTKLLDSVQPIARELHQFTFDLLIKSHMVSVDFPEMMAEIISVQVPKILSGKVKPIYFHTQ

`CCOCn1c(-c2ccc(Cl)cc2)c(C#N)c(Br)c1C(F)(F)F`: in assay [1], the Potency was 5.45 µM (active). The Potency entry in assay [2], in assay [3] and in assay [4] was “inactive” each time.

Take `O=CC(Br)(Br)Br`: the Potency was 43.1 µM (active) in [1], 24.3 µM (active) in assay [4] and 60.9 µM (active) in [6]. Also, the Potency entry in assay [5], in assay [2], in assay [3] and in [7] was “inactive” throughout.

`CCCCCCCCc1ccc(O)cc1`: the Potency entry in [8], in [2], in [3] and in assay [6] was “inactive” in each case.

As to `O=C(CCCN1CCC2(CC1)C(=O)NCN2c1ccccc1)c1ccc(F)cc1`, the Potency entry in [1], in [2], in assay [4] and in assay [6] was “inactive” throughout.

For the molecule `CC(C)(C)C(O)/C(=C\c1ccc(Cl)cc1Cl)n1cncn1` (configuration not stated), the Potency was 74 µM (active) in assay [5] and 65.9 µM (active) in assay [6]. The Potency entry in [2] and in assay [3] was “inactive” throughout.

For `COc1ccc(N)cc1N`, the Potency result in [2] and in [7] was “inactive” in each case. Besides, the Potency in assay [3] was 15.8 µM (active); in [4], 9.99 µM (active) and 29.4 µM (active); in assay [6], 15.8 µM (active) and 33 µM (active).

As for `Fc1cccc(Cl)c1CCl`, the Potency entry in [1], in assay [5], in assay [2], in assay [3], in [4] and in [6] was “inactive” throughout. Moreover, the Potency result in assay [7] is “inactive”.

`O=[N+]([O-])c1ccc2ccc3cccc4ccc1c2c34`: the Potency result in [1], in [3], in [4] and in assay [6] was “inactive” in each case. Further, the Potency in [9] is 0.863 µM (active).

With `CC[C@H]1C[C@@H]2C[C@H]3c4[nH]c5ccc(OC)cc5c4CCN(C2)[C@@H]13`, the Potency is 60.1 µM (active) in assay [9], 53.5 µM (active) in assay [4] and 60.1 µM (active) in assay [6]. For the same molecule, the Potency result in assay [8], in assay [2], in [3] and in [7] was “inactive” throughout.

Regarding `C=CCC1=C(C)C(OC(=O)C2C(C=C(C)C)C2(C)C)CC1=O` (configuration not stated), the Potency result in [2], in [3], in assay [4], in assay [6] and in [7] was “inactive” in each case.

For the molecule `COc1cc(C=O)cc2c1[C@H](COC(N)=O)[C@]1(OC(C)=O)ON2C[C@H]2[C@@H]1N2C(C)=O`, the Potency entry in assay [1], in assay [2], in assay [3] and in assay [7] was “inactive” throughout. Also, the Potency in [4] was 6.11 µM (active).

Regarding `Nc1ccc([N+](=O)[O-])cc1Cl`, in assay [9], the Potency is 24.3 µM (active). Moreover, the Potency result in assay [5], in assay [2], in assay [3], in assay [4], in [6] and in [7] was “inactive” in each case.

Turning to `Nc1ccc(Cc2ccc(N)c(Cl)c2)cc1Cl`, the Potency entry in assay [1], in assay [2], in assay [3] and in [7] was “inactive” throughout. For the same molecule, the Potency in assay [5] is 59.1 µM (active); in assay [6] it was 52.7 µM (active).

Turning to `O=C1NCN(c2ccccc2)C12CCN(CC1COc3ccccc3O1)CC2` (configuration not stated), the Potency result in assay [1], in assay [2], in assay [3] and in assay [7] was “inactive” in each case.

On to `CN(C)S(=O)(=O)N(SC(F)(Cl)Cl)c1ccccc1`, for which, in [2], the Potency result is “inactive”. For the same molecule, the Potency was 6.11 µM (active) in assay [4] and 12.2 µM (active) in assay [6].

Regarding `CCCCCCCCCCCCCC[P+](CCCCCC)(CCCCCC)CCCCCC` (tested in a mixture with another compound), the Potency is 19.3 µM (active) in [1]; 3.86 µM (active) in [5]; 68.6 µM (active) in [3]; 13.7 µM (active) in assay [4]; 48.6 µM (active) in assay [6]. Also, the Potency entry in [2] and in assay [7] was “inactive” throughout.

Turning to `CC(=O)[O-].CC(=O)[O-].O.O.[Cd+2]`, the Potency entry in [1], in assay [2], in [3] and in assay [7] was “inactive” each time. The Potency in [4] is 3.8 µM (active); in [6], 8.51 µM (active).

Turning to `O=[N+]([O-])O.O=[N+]([O-])O.[Cd]`, the Potency result in [1], in [2], in assay [3] and in assay [7] was “inactive” each time. Also, the Potency in [4] is 8.63 µM (active); in assay [6], 15.4 µM (active).

As to `CCCCCCCCCCCCCCCC[n+]1ccccc1`, the Potency in assay [1] was 32 µM (active) and 24.3 µM (active) and 26.9 µM (active); in [4] it was 60.3 µM (active) [middle of 4 runs]; in assay [6], 50.8 µM (active) and 61.1 µM (active) and 60.3 µM (active). The Potency entry in assay [2], in [3] and in [7] was “inactive” in each case.

In the case of `CN(C)CCc1c[nH]c2cccc(O)c12`, the Potency entry in [1], in assay [8], in [2], in [3] and in assay [7] was “inactive” in each case.

With `CCCCCCCCCCCCCCCCCCn1cc[n+](C)c1`, the Potency in [1] is 34.2 µM (active); in assay [9], 3.83 µM (active); in [4], 30.5 µM (active); in assay [6], 30.5 µM (active). Besides, the Potency entry in assay [2] and in [3] was “inactive” in each case.

For the molecule `CC(=O)OC1(c2ccccc2)CCN(CCc2ccccc2)CC1`, the Potency result in assay [1], in assay [2], in [3], in [6] and in assay [7] was “inactive” throughout.

As to `CCCCCCCCCC[N+](C)(C)CCCCCCCCCC`, the Potency in [1] is 54.5 µM (active); in assay [5], 30.6 µM (active); in assay [3], 68.6 µM (active); in [4], 21.7 µM (active); in [6], 13.7 µM (active). In addition, the Potency entry in assay [8], in assay [2] and in assay [7] was “inactive” throughout.

As for `c1ccc2cc3c(cc2c1)-c1cccc2cccc-3c12`, the Potency entry in assay [1], in assay [2], in assay [3], in assay [6] and in assay [7] was “inactive” throughout. Besides, in assay [9], the Potency was 3.02 µM (active).
